Sampled rows, rich in hits. Any-hit rate of the full collection: about 5.4%.
Calb FLC: C. albicans growth modulation with fluconazole. C. albicans CaCi-2 (fluconazole-resistant clinical isolate) + fluconazole, Alamar Blue growth, 48 h. growth inhibition, % (test concentration not listed). actives 0.57% (n = 300,000). AID 1979;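 active = growth inhibition above about 58% in most replicates, limit read from the data, passing the limit was not always enough; inconclusive = exactly half the replicates above a set limit; inactive = most replicates below a set limit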;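 also: all wells also contain fluconazole at 8 µg/ml as a sub-toxic cotreatment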
CSC inhib: blocks cancer stem cells; cancer stem cell-like cells viability, luminescence; inhibition, % at 7.5 µM; actives 1.1% (n = 300,000); in the data active = inhibition above about 75%; inconclusive = no clear call, values can overlap the other calls; tested in HMLE shEcad cells
PP1 inh: blocks human PP1-alpha phosphatase, a PP5 counter-screen; inhibition, % at 6.7 µM; actives 0.9% (n = 320,000); purified PP1alpha, OMFP fluorescence; P62136;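 active = inhibition above the mean inhibition of all tested compounds plus 3 SD, computed separately for each screening campaign, cut at about 15% in these data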
PP5 inh: blocks human protein phosphatase 5 activity; P53041; purified PP5c, OMFP substrate fluorescence; inhibition, % at 6.7 µM; actives 0.18% (n = 320,000); AID 1987;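 active = inhibition above the campaign's mean inhibition across all tested compounds plus 3 SD, cut at about 9.5% in these data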
Target sequence (P53041 whole entry, looked up): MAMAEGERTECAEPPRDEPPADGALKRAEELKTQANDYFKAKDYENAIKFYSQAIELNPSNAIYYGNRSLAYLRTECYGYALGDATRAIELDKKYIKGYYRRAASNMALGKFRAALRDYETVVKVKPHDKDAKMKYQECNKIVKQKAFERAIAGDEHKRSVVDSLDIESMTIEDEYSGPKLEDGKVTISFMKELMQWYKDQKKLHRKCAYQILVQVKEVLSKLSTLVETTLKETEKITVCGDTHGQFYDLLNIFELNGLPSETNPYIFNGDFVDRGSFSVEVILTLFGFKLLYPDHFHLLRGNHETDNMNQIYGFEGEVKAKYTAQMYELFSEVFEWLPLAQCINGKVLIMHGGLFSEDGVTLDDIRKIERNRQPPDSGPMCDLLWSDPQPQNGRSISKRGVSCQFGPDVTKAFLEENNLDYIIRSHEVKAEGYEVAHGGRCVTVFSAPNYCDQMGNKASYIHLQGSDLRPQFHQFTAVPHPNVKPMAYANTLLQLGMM
ALR H2O2 inh: human ALR oxidase inhibition via reduced H2O2; purified ALR, DTT oxidation, H2O2 HRP-luminol luminescence; inhibition, % (test concentration not listed); actives 3.8% (n = 290,000);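 active = mean replicate inhibition above about 79%, with every replicate also reaching it, limit read from the data; inconclusive = only one of the two criteria met; inactive = mean below limit and not every replicate reaching it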
Of the large screens only hits and unclear results are named; the others gave an inactive call.

Cn1nc([N+](=O)[O-])c(C(C#N)c2ccccn2)c(Cl)c1=O (stereo not given)	CSC inhib 88 (no result: Calb FLC)
COc1ccc(NC2CCCN(C(=O)c3cccnc3SC)C2)cc1OC (stereo not given)	ALR H2O2 inh 99.5
O=S(=O)(Nc1nc2ccccc2nc1NCC1CCCO1)c1cccc(Cl)c1 (stereo not given)	ALR H2O2 inh 87
COc1ccc2[nH]cc(C(=O)CNc3nc(C)cs3)c2c1	ALR H2O2 inh 81
COC(=O)[C@]1(Cc2ccccc2)N[C@H](c2ccc(-c3ccc(OC)cc3)cc2)[C@@H]2C(=O)N(C)C(=O)[C@@H]21	none
CCCCn1nc2cc(C(=O)NCCCCc3ccccc3)ccc2c1OCC	none
Cc1c(C(=O)N2CCC(Cc3ccccc3)CC2)sc2ncnc(N3CCC(C)CC3)c12	none
O=C(Nc1ccc(Cc2ccncc2)cc1)C1CCC(N2C(=O)C3CC=CCC3C2=O)CC1 (stereo not given)	none
Clc1ccc(/C=N\Nc2ccccc2)cc1	ALR H2O2 inh 98.6
COc1cc(NC(=O)CCCn2c(=O)oc3ccccc32)cc(OC)c1	none (no result: Calb FLC, PP1 inh, PP5 inh)
Cc1ccc(N(CC(=O)NCCc2ccc(F)cc2)S(=O)(=O)c2ccc(Cl)c([N+](=O)[O-])c2)c(C)c1	CSC inhib 79.9
O=C(O)c1cc(NC(=O)C2CCCO2)cc(NC(=O)C2CCCO2)c1 (stereo not given)	none
O=C1/C(=C\c2ccc(O)c(O)c2)C(c2ccccc2)=NN1c1ccccc1	none (no result: CSC inhib, PP1 inh, PP5 inh, ALR H2O2 inh)
Cc1c(C(=O)N(C)c2ccccc2Cl)cnn1-c1ccccc1	none
CC1CC1C(=O)OCC(=O)NCc1ccccc1 (stereo not given)	none (no result: Calb FLC, PP1 inh, PP5 inh)
Cc1cc(/C=C2/C(=N)N3C(=NC2=O)SN=C3S(C)(=O)=O)c(C)n1-c1ccccc1F	ALR H2O2 inh 91
O=C(O)c1ccc(CNC(=O)c2ccc(S(=O)(=O)N3CCCCC3)cc2)cc1	none (no result: Calb FLC, CSC inhib)
CC(=O)c1cccc(NC(=O)Nc2cccs2)c1	ALR H2O2 inh 96.5
CCc1cc2c(=O)c(-c3ccc4c(c3)OCCO4)coc2cc1OC(=O)c1ccco1	none
COc1ccc(CNC(=O)c2ccc3ccccc3n2)cc1	PP1 inh 17 (no result: ALR H2O2 inh)
O=C(/C=C/c1ccc(S(=O)(=O)N2CCOCC2)cc1)NC(=S)Nc1ccc(N2CCOCC2)cc1	none
CCc1ccc(-c2nc(CS(=O)CC(=O)NC3CC3)c(C)o2)cc1 (stereo not given)	ALR H2O2 inh 98
O=C(Nc1ccccc1C(=O)N/N=C/c1ccccc1)c1ccco1	none
CCCc1cc(=O)[nH]c(Nc2ccc(O)cc2)n1	ALR H2O2 inh 99.0
CCN(CC)C(=O)/C(=C/c1ccc2c(c1)OCO2)NC(=O)c1ccc(Br)cc1	Calb FLC 91
COc1cccc(CNc2ccc(F)c([N+](=O)[O-])c2)c1O	ALR H2O2 inh 98.2
CC1=C(C(N)=O)C(c2ccccn2)n2nc(-c3ccccc3Cl)nc2N1 (stereo not given)	none (no result: CSC inhib, PP1 inh, PP5 inh, ALR H2O2 inh)
N#C/C(=C\c1ccccc1Cl)C(=O)Nc1ccccn1	none
Cc1cccc(N2CCN(C(=O)CCn3c(=O)[nH]c4ccsc4c3=O)CC2C)c1 (stereo not given)	ALR H2O2 inh 99.1
Cc1ccc(NC(=O)CSc2nnc(-c3ccco3)o2)c(C)c1	none
CCN(CC)c1ccc(NS(=O)(=O)c2ccc(-c3ccc(=O)[nH]n3)o2)c(C)c1	ALR H2O2 inh 100
O=C(O)CN(c1cccc(C(F)(F)F)c1)S(=O)(=O)c1ccccc1	none
O=C1C(=O)N(Cc2cccnc2)C(c2cccc(O)c2)/C1=C(\O)c1ccc2c(c1)OCCO2 (stereo not given)	none
O=C(Cc1ccc([N+](=O)[O-])cc1)NNC(=O)c1ccc2c(c1)OCO2	Calb FLC 113 (no result: PP1 inh, PP5 inh)
Cc1ccc(C(=O)NNC(=O)C2CCN(C(=O)OC(C)(C)C)CC2)cc1	none
CCOC(=O)/C(=C\c1ccccc1)C(=O)c1cc(C(C)=O)c(Nc2ccccc2)s1	CSC inhib 76
CCC(=O)N1CCc2cc(S(=O)(=O)CCC(=O)NCc3ccc(C)cc3)ccc21	none
Cn1c(NCc2ccccc2O)nc2ccccc21	none
COc1ccccc1/C=C1\SC(=S)N(CCC(=O)NCCCn2ccnc2)C1=O	CSC inhib 99.6
O=[N+]([O-])c1cccc(-n2nncc2-c2ccccc2)c1	none
COc1ccc(C(=O)NC(=S)NNC(=O)c2ccc(NC(=O)C(C)C)cc2)cc1	none
Brc1ccc2c(c1)OCCOCCOc1cc(Br)ccc1OCCOCCOCCO2	none
Cc1nc(N)nc(COc2ccccc2)n1	none
CCOC(=O)c1ccc(NC(=O)CSC(=S)N2CCOCC2)cc1	ALR H2O2 inh 99.5
O=c1ccc2cc(S(=O)(=O)Nc3ccc(Br)cc3)ccc2o1	none (no result: PP1 inh, PP5 inh)
COc1ccc(C(=O)NC(=S)NNC(=O)CNC(=O)C2CCCCC2)cc1	ALR H2O2 inh 99
Fc1ccc2c(c1)C(c1ccncc1)=NNC(c1cccnc1)=N2	Calb FLC 81
COCCN(CCOC)S(=O)(=O)c1ccc(C(=O)Nc2nnc(COC)o2)cc1	none
COCCNc1nc(-c2ccc(OC)cc2)c(-c2ccc(OC)cc2)s1	ALR H2O2 inh 94
COc1ccc(C2c3ccc4ccccc4c3Oc3ncn(CCCN(C)C)c(=N)c32)cc1 (stereo not given)	CSC inhib 105
Cc1ccccc1C(=O)NCC(=O)NNC(=O)CCN1CCN(c2ccccc2)CC1	none
CC(=O)NC1C(=O)N(CCN2CCOCC2)c2ccc(C)cc21 (stereo not given)	PP1 inh 57.4
Cc1ccccc1CCNC(=O)CCn1ccc2cc(S(=O)(=O)N3CCCC3)ccc21	none
COC(=O)/C(=C/c1ccco1)NC(=O)c1ccccc1	none (no result: ALR H2O2 inh)
Nc1ccccc1SC/C=C/CSc1ccccc1N	ALR H2O2 inh 99.0
COc1ccccc1C(=O)Nc1ccc(NC(=O)C2CCCCC2)nc1	none (no result: ALR H2O2 inh)
CN1CC(=O)Nc2ccc([N+](=O)[O-])cc2C1=O	none (no result: ALR H2O2 inh)
CCOC(=O)N1CCN(c2ccc(O)cc2)CC1	ALR H2O2 inh 99.1
C=CCn1c(SCC(=O)NCC2CCCO2)nnc1C1CCCCC1 (stereo not given)	none
NC(=O)C1CCN(C(=O)COc2ccc3ccccc3c2)CC1	none
CC1CCCCN1C(=O)CSc1nc(N)nc(N)n1 (stereo not given)	none (no result: ALR H2O2 inh)
CC(C)n1c(NCc2cccs2)nc2ccccc21	ALR H2O2 inh 98
CCc1nnc2n1N=C(c1ccc(OC)cc1)CS2	none
O=C(C1CCCC1)N1CCCC(Nc2ccc(F)cc2)C1 (stereo not given)	ALR H2O2 inh 99
CCC(Sc1nc2ccsc2c(=O)n1-c1ccc(Cl)c(C)c1)C(=O)NCc1ccco1 (stereo not given)	none (no result: ALR H2O2 inh)
COc1cc2cccc(OC)c(=O)c2c(O)c1OC	none (no result: ALR H2O2 inh)
O=C(NC(=S)NNC(=O)c1ccco1)c1ccc(Br)cc1	ALR H2O2 inh 99
CCOP(=O)(OCC)C(NC(=O)Nc1ccc(C)cc1)C(N)=O (stereo not given)	none
Cc1ccc(OCC(=O)NNc2c3ccccc3nc3ccccc23)cc1	ALR H2O2 inh 95.6
O=C(Nc1ccc2c(c1)CCC2)c1cc(F)cc(F)c1	none (no result: Calb FLC)

Screens: PubChem BioAssay, several laboratories
